Test results: PubChem BioAssay AID1159580 (chemical genetic matrix, 2015)
The campaign covered roughly 5,500 compounds. About 2,000 (36%) were called active. Roughly 18% stayed inconclusive and do not appear here. Rule as the data show it: active = normalized growth mostly below about 0.91 (no sharp cut-off); inconclusive = no clear call, values can overlap the other calls; inactive = mostly above about 0.92. This is one part of the list.

Assay: chemical genetic growth profiling, strain panel (AID 1159580);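 also: tested at 20 µM; growth read once vehicle control cultures reached saturation at 30 °C; 1 = growth at the plate median or of vehicle wells; lower values mean less growth of the strain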
Details: S. cerevisiae deletion strains, growth OD
[1] = locus YAL013W, strain DEP1, stronger effect = lower value
[2] = locus YBR229C, strain ROT2, stronger effect = lower value
[3] = locus YDL101C, strain DUN1, stronger effect = lower value
[4] = locus YDR150W, strain NUM1, stronger effect = lower value
[5] = locus YEL061C, strain CIN8, stronger effect = lower value
[6] = locus YGR078C, strain PAC10, stronger effect = lower value
[7] = locus YHR030C, strain SLT2, stronger effect = lower value
[8] = locus YHR087W, strain rtc3, stronger effect = lower value
[9] = locus YJL187C, strain SWE1, stronger effect = lower value
[10] = locus YJR043C, strain POL32, stronger effect = lower value
[11] = locus YJR075W, strain HOC1, stronger effect = lower value
[12] = locus YLR039C, strain RIC1, stronger effect = lower value
[13] = locus YLR058C, strain SHM2 (second series), stronger effect = lower value
[14] = locus YLR085C, strain ARP6, stronger effect = lower value
[15] = locus YLR262C, strain YPT6, stronger effect = lower value
[16] = locus YML094W, strain GIM5, stronger effect = lower value
[17] = locus YMR219W, strain ESC1, stronger effect = lower value
[18] = locus YMR263W, strain SAP30, stronger effect = lower value
[19] = locus YNL153C, strain GIM3, stronger effect = lower value
[20] = locus YNL298W, strain CLA4 (second series), stronger effect = lower value
[21] = locus YNL322C, strain KRE1, stronger effect = lower value
[22] = locus YNR030W, strain Alg12, stronger effect = lower value
[23] = locus YOL006C, strain TOP1, stronger effect = lower value
[24] = locus YPL055C, strain LGE1, stronger effect = lower value
[25] = locus YPL241C, strain CIN2, stronger effect = lower value
[26] = locus YPR135W, strain CTF4, stronger effect = lower value

Measured: normalized growth

CSC(=Nc1ccc(C(C)C)cc1)NC#N
inactive: [1] 0.993 | [2] 0.978 | [3] 1.02 | [4] 0.916 | [5] 1 | [6] 0.98 | [7] 0.88 | [8] 0.97 | [9] 0.981 | [10] 0.982 | [11] 0.936 | [12] 0.971 | [13] 0.955 | [14] 0.86 | [15] 0.943 | [16] 1.04 | [17] 0.97 | [18] 0.978 | locus YNL128W, strain TEP1, stronger effect = lower value 0.965 | [19] 1 | [20] 0.947 | [21] 0.986 | [22] 0.988 | [23] 0.839 | [24] 0.985 | [25] 0.908 | [26] 0.855

FC(F)(F)c1ccc(-n2cncn2)nc1
inactive: [1] 1.03 | [2] 1.01 | [3] 1 | [4] 0.988 | [5] 1.01 | [6] 1.01 | locus YGR229C, strain SMI1, stronger effect = lower value 1.01 | [7] 1.09 | [8] 1.02 | [9] 1.01 | [10] 1.02 | [11] 0.99 | [12] 1.04 | [13] 1 | [15] 1.01 | [16] 1.07 | [17] 1.01 | [18] 1.01 | locus YMR307W, strain GAS1, stronger effect = lower value 1.08 | [19] 0.996 | [20] 1.07 | [21] 1 | [22] 1.04 | [23] 1.25 | [24] 1.07 | [25] 1 | [26] 1.15
active: [14] 1.24 [resistant]

Cc1oc(-c2ccc(Cl)cc2)cc1C(=O)N1CCN(c2ccc(C(F)(F)F)cn2)CC1
inactive: locus YAR019C, strain CDC15, stronger effect = lower value 0.977 | locus YBL105C, strain PKC1, stronger effect = lower value 0.972 | locus YBR135W, strain CKS1, stronger effect = lower value 0.97 | locus YBR136W, strain MEC1, stronger effect = lower value 0.963 | locus YBR160W, strain CDC28, stronger effect = lower value 0.969 | locus YDL017W, strain CDC7, stronger effect = lower value 0.978 | locus YDL028C, strain MPS1, stronger effect = lower value 0.974 | [3] 0.983 | locus YDL108W, strain KIN28, stronger effect = lower value 0.974 | locus YDL132W, strain cdc53, stronger effect = lower value 0.982 | locus YDL214C, strain PRR2, stronger effect = lower value 0.908 | locus YDR052C, strain DBF4, stronger effect = lower value 0.982 | locus YDR054C, strain cdc34, stronger effect = lower value 0.969 | locus YDR226W, strain ADK1, stronger effect = lower value 0.972 | locus YDR477W, strain SNF1, stronger effect = lower value 0.925 | locus YER123W, strain YCK3, stronger effect = lower value 0.926 | locus YER133W, strain GLC7, stronger effect = lower value 0.938 | locus YFL009W, strain cdc4, stronger effect = lower value 0.967 | locus YFL029C, strain CAK1, stronger effect = lower value 0.986 | locus YFR003C, strain YPI1, stronger effect = lower value 0.974 | locus YFR019W, strain FAB1, stronger effect = lower value 0.992 | locus YFR028C, strain CDC14, stronger effect = lower value 0.976 | locus YGR040W, strain KSS1, stronger effect = lower value 0.929 | locus YGR052W, strain FMP48, stronger effect = lower value 0.959 | locus YGR092W, strain DBF2, stronger effect = lower value 0.874 | locus YHR079C, strain IRE1, stronger effect = lower value 0.964 | locus YHR082C, strain KSP1, stronger effect = lower value 0.966 | locus YHR205W, strain SCH9, stronger effect = lower value 0.883 | locus YIL147C, strain SLN1, stronger effect = lower value 0.979 | locus YJL095W, strain BCK1, stronger effect = lower value 0.905 | locus YJL128C, strain PBS2, stronger effect = lower value 0.918 | locus YJL157C, strain FAR1, stronger effect = lower value 0.944 | locus YJR016C, strain ILV3, stronger effect = lower value 0.979 | locus YJR066W, strain TOR1 (second series), stronger effect = lower value 0.975 | locus YJR066W, strain TOR1, stronger effect = lower value 0.9 | locus YKL048C, strain ELM1, stronger effect = lower value 0.976 | locus YKL067W, strain YNK1, stronger effect = lower value 0.907 | locus YKL101W, strain HSL1, stronger effect = lower value 0.94 | locus YKL193C, strain SDS22, stronger effect = lower value 0.97 | locus YKL203C, strain TOR2, stronger effect = lower value 1 | locus YLR113W, strain HOG1, stronger effect = lower value 0.893 | locus YLR133W, strain CKI1, stronger effect = lower value 0.929 | locus YLR403W, strain SFP1, stronger effect = lower value 0.94 | locus YML070W, strain DAK1, stronger effect = lower value 0.951 | locus YMR001C, strain CDC5, stronger effect = lower value 0.989 | locus YMR205C, strain PFK2 (second series), stronger effect = lower value 0.937 | locus YMR277W, strain FCP1, stronger effect = lower value 0.975 | locus YNL006W, strain LST8, stronger effect = lower value 0.981 | locus YNL020C, strain ARK1, stronger effect = lower value 0.933 | locus YNL161W, strain CBK1, stronger effect = lower value 0.975 | locus YNL183C, strain NPR1, stronger effect = lower value 0.95 | locus YNL207W, strain RIO2, stronger effect = lower value 0.973 | locus YNL222W, strain SSU72, stronger effect = lower value 0.981 | locus YNL307C, strain MCK1 (second series), stronger effect = lower value 0.944 | locus YOL078W, strain AVO1, stronger effect = lower value 0.981 | locus YOL136C, strain PFK27, stronger effect = lower value 0.961 | locus YOR061W, strain CKA2, stronger effect = lower value 0.873 | locus YOR119C, strain RIO1, stronger effect = lower value 0.929 | locus YOR231W, strain MKK1, stronger effect = lower value 0.96 | locus YOR329C, strain SCD5, stronger effect = lower value 0.982 | locus YPL031C, strain PHO85, stronger effect = lower value 0.936 | locus YPL153C, strain RAD53, stronger effect = lower value 0.948 | locus YPL204W, strain HRR25, stronger effect = lower value 0.936 | locus YPL209C, strain IPL1, stronger effect = lower value 0.983 | locus YPL256C, strain CLN2, stronger effect = lower value 0.909 | locus YPR025C, strain CCL1, stronger effect = lower value 0.975 | locus YPR106W, strain ISR1, stronger effect = lower value 0.972 | locus YPR111W, strain DBF20, stronger effect = lower value 0.955 | strain NNK1, stronger effect = lower value 0.97 | strain TSCII, stronger effect = lower value 0.98
active: [7] 0.682
